What all share (assay): yeast three-hybrid, YBZ-1, SC-Leu-His + 0.5 mM 3-AT, 4 days
Settings in all cases: tags: N-Gal4 AD-HA kept; label: inside an RPR1-promoter hybrid RNA with tandem MS2 sites; ssRNA

One assay has as its target PUM1 PUF domain R5-KHL (Homo sapiens, UniProt Q14671 828-1176, C1007K;R1008H;Q1011L). The essentials: (§1)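 Matching RNA elements and Pumilio-1 PUF domain libraries, randomized at the three base-contacting residues of every repeat, were co-expressed from a centromeric plasmid in strain YBZ-1 (LexA–MS2 coat fusion, HIS3 reporter). The repeat regions were PCR-amplified and Illumina-sequenced from cells grown four days on SC-Leu (input) or SC-Leu-His + 0.5 mM 3-AT (selection). The interaction score is the log change in variant frequency from input to selection. It is computed in log2, with a pseudocount of 1 for absent variants.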

Another assay deals with T1, PUM1 PUF domain R6-KWR (Homo sapiens, UniProt Q14671 828-1176, N1043K;Y1044W;Q1047R).
T1 sequence: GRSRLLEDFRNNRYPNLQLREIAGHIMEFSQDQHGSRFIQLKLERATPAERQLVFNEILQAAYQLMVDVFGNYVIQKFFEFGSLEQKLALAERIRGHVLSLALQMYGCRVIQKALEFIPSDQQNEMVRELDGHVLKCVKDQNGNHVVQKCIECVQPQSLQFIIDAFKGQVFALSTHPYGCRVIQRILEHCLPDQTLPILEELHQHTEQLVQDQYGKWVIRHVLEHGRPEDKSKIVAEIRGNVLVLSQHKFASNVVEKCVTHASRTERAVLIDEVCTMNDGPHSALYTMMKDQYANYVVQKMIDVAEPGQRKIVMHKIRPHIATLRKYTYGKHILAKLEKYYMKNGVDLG
Put shortly: as §1

In another assay the target is PUM1 PUF domain R7-QRD (Homo sapiens, UniProt Q14671 828-1176, S1079Q;N1080R;E1083D). Put shortly: as §1
For another assay, the target named is T2, PUM1 PUF domain R6-LWV (Homo sapiens, UniProt Q14671 828-1176, N1043L;Y1044W;Q1047V).
T2 sequence: T1 sequence with K216L, R220V
Put shortly:
as §1

For a further assay, the target named is PUM1 PUF domain R3-GWI (Homo sapiens, UniProt Q14671 828-1176, C935G;R936W;Q939I). The essentials:
as §1

In the next assay the target is PUM1 PUF domain R5-MSR (Homo sapiens, UniProt Q14671 828-1176, C1007M;R1008S;Q1011R). The essentials: as §1
The next assay deals with PUM1 PUF domain R3-VNE (Homo sapiens, UniProt Q14671 828-1176, C935V;R936N;Q939E). Put shortly: as §1
In the next assay the target is PUM1 PUF domain R8-RKR (Homo sapiens, UniProt Q14671 828-1176, N1122R;Y1123K;Q1126R). Put shortly:
as §1

The target in the next assay is PUM1 PUF domain R3-LYS (Homo sapiens, UniProt Q14671 828-1176, C935L;R936Y;Q939S). The essentials:
as §1

Another assay addresses PUM1 PUF domain R1-KWE (Homo sapiens, UniProt Q14671 828-1176, S863K;R864W;Q867E). The essentials:
as §1

Another assay concerns the target PUM1 PUF domain R3-RQG (Homo sapiens, UniProt Q14671 828-1176, C935R;R936Q;Q939G). The essentials:
as §1

In a further assay the target is PUM1 PUF domain R3-QPE (Homo sapiens, UniProt Q14671 828-1176, C935Q;R936P;Q939E). Put shortly:
as §1

Another assay has as its target T3, PUM1 PUF domain R6-QWM (Homo sapiens, UniProt Q14671 828-1176, N1043Q;Y1044W;Q1047M).
T3 sequence: T1 sequence with K216Q, R220M
Put shortly:
as §1

For a further assay, the target named is PUM1 PUF domain R2-KLQ (Homo sapiens, UniProt Q14671 828-1176, N899K;Y900L). Put shortly: as §1
For the next assay, the target named is PUM1 PUF domain R4-DYN (Homo sapiens, UniProt Q14671 828-1176, N971D;H972Y;Q975N). The essentials:
as §1

A further assay addresses PUM1 PUF domain R5-RMK (Homo sapiens, UniProt Q14671 828-1176, C1007R;R1008M;Q1011K). The essentials:
as §1

The target in the next assay is T4, PUM1 PUF domain R6-SHE (Homo sapiens, UniProt Q14671 828-1176, N1043S;Y1044H;Q1047E).
T4 sequence: T1 sequence with K216S, W217H, R220E
The essentials: as §1

In a further assay the target is PUM1 PUF domain R1-RMT (Homo sapiens, UniProt Q14671 828-1176, S863R;R864M;Q867T). Put shortly:
as §1

Substitutions are numbered along the chain they refer to.

As for “GGCUAGAACUAGUGGAUCCCCCGGCGCCCGGCGGCUCGAGCCCGGGUAAGUGUUAAUAGUCUGCAUGCCGCCGGGCGCCAUGCCUGCAGGUCGACUCUAGAAAACAUG”, the binding signal with PUM1 PUF domain R5-KHL is 5.83 log2 enrichment (interaction score). In the case of “GGCUAGAACUAGUGGAUCCCCCGGCGCCCGGCGGCUCGAGCCCGGGUAAGUGUAAAUAGUCUGCAUGCCGCCGGGCGCCAUGCCUGCAGGUCGACUCUAGAAAACAUG”, the binding signal was 6.69 log2 enrichment (interaction score) with PUM1 PUF domain R6-KWR; 2.72 log2 enrichment (interaction score) with PUM1 PUF domain R7-QRD; 3.67 log2 enrichment (interaction score) with PUM1 PUF domain R6-LWV; 2.68 log2 enrichment (interaction score) with PUM1 PUF domain R3-GWI; 1 log2 enrichment (interaction score) in the assay with PUM1 PUF domain R5-MSR; 3.16 log2 enrichment (interaction score) with PUM1 PUF domain R3-VNE. The binding signal in the assay with PUM1 PUF domain R8-RKR was 3.9 log2 enrichment (interaction score); with PUM1 PUF domain R3-LYS, 4.77 log2 enrichment (interaction score).

As to “GGCUAGAACUAGUGGAUCCCCCGGCGCCCGGCGGCUCGAGCCCGGGUAAGUGUAAAUCGUCUGCAUGCCGCCGGGCGCCAUGCCUGCAGGUCGACUCUAGAAAACAUG”, in the assay with PUM1 PUF domain R1-KWE, the binding signal was 4.74 log2 enrichment (interaction score). On to “GGCUAGAACUAGUGGAUCCCCCGGCGCCCGGCGGCUCGAGCCCGGGUAAGUGUAAUUAGUCUGCAUGCCGCCGGGCGCCAUGCCUGCAGGUCGACUCUAGAAAACAUG”, for which the binding signal in the assay with PUM1 PUF domain R3-RQG is 4.14 log2 enrichment (interaction score); in the assay with PUM1 PUF domain R3-QPE, 2.87 log2 enrichment (interaction score); in the assay with PUM1 PUF domain R3-LYS, 5.78 log2 enrichment (interaction score).

Take “GGCUAGAACUAGUGGAUCCCCCGGCGCCCGGCGGCUCGAGCCCGGGUAAGUGAAAAUAGUCUGCAUGCCGCCGGGCGCCAUGCCUGCAGGUCGACUCUAGAAAACAUG”: the results for the binding signal in the assay with PUM1 PUF domain R6-LWV and in the assay with PUM1 PUF domain R6-QWM were 2.8 log2 enrichment (interaction score) and 4.68 log2 enrichment (interaction score), respectively. As to “GGCUAGAACUAGUGGAUCCCCCGGCGCCCGGCGGCUCGAGCCCGGGUAAGUGUAAAGAGUCUGCAUGCCGCCGGGCGCCAUGCCUGCAGGUCGACUCUAGAAAACAUG”, the binding signal with PUM1 PUF domain R2-KLQ was 3.21 log2 enrichment (interaction score).

For “GGCUAGAACUAGUGGAUCCCCCGGCGCCCGGCGGCUCGAGCCCGGGUAAGUGUAUAUAGUCUGCAUGCCGCCGGGCGCCAUGCCUGCAGGUCGACUCUAGAAAACAUG”, the binding signal with PUM1 PUF domain R4-DYN was 5.22 log2 enrichment (interaction score). “GGCUAGAACUAGUGGAUCCCCCGGCGCCCGGCGGCUCGAGCCCGGGUAAGUGUCAAUAGUCUGCAUGCCGCCGGGCGCCAUGCCUGCAGGUCGACUCUAGAAAACAUG”: the binding signal in the assay with PUM1 PUF domain R5-MSR was 3.83 log2 enrichment (interaction score); with PUM1 PUF domain R5-RMK, 2.87 log2 enrichment (interaction score).

For the sequence “GGCUAGAACUAGUGGAUCCCCCGGCGCCCGGCGGCUCGAGCCCGGGUAAGUGGAAAUAGUCUGCAUGCCGCCGGGCGCCAUGCCUGCAGGUCGACUCUAGAAAACAUG”, the binding signal with PUM1 PUF domain R6-SHE was 4.66 log2 enrichment (interaction score). For the sequence “GGCUAGAACUAGUGGAUCCCCCGGCGCCCGGCGGCUCGAGCCCGGGUAAGUGUAAGUAGUCUGCAUGCCGCCGGGCGCCAUGCCUGCAGGUCGACUCUAGAAAACAUG”, the binding signal with PUM1 PUF domain R3-VNE is 0.75 log2 enrichment (interaction score). “GGCUAGAACUAGUGGAUCCCCCGGCGCCCGGCGGCUCGAGCCCGGGUAAGUGUAAAUGGUCUGCAUGCCGCCGGGCGCCAUGCCUGCAGGUCGACUCUAGAAAACAUG”: the binding signal with PUM1 PUF domain R1-RMT is 1.2 log2 enrichment (interaction score). Same read-out and setting: as for “GGCUAGAACUAGUGGAUCCCCCGGCGCCCGGCGGCUCGAGCCCGGGUAAGUGUAAAUUGUCUGCAUGCCGCCGGGCGCCAUGCCUGCAGGUCGACUCUAGAAAACAUG”, the figure is 3.66 log2 enrichment (interaction score). Turning to “GGCUAGAACUAGUGGAUCCCCCGGCGCCCGGCGGCUCGAGCCCGGGUAAGCGUAAAUAGUCUGCAUGCCGCCGGGCGCCAUGCCUGCAGGUCGACUCUAGAAAACAUG”, in the assay with PUM1 PUF domain R8-RKR, the binding signal was 5.43 log2 enrichment (interaction score).
